Measured values taken from PubChem BioAssay (NCI).
This is part of a sample that, as a whole, favours compounds with a hit. Of some 83,000 tested, about 20% had one in any assay.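 The endpoint reported here, percent growth, reads 100 for growth as untreated, 0 for no net growth and -100 for all cells dead.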 A number with no mark means an inactive call. Calls of active or inactive are those of the source. Rule for the calls: active = growth percent below 10; inactive = the rest.

Tests used:
Assay in all cases: NCI-60 one-dose screen, 48 h (100 = growth as untreated, 0 = no growth, -100 = all killed)
SK-MEL-2 melanoma = test system: SK-MEL-2 melanoma
EKVX NSCLC = test system: EKVX NSCLC
SN12C renal = test system: SN12C renal
UO-31 renal = test system: UO-31 renal
TK-10 renal = test system: TK-10 renal
ACHN renal = test system: ACHN renal
CAKI-1 renal = test system: CAKI-1 renal
A498 renal = test system: A498 renal
CCRF-CEM leukemia = test system: CCRF-CEM leukemia
MOLT-4 leukemia = test system: MOLT-4 leukemia

**Q.** `O=C1NC(=O)c2cc([N+](=O)[O-])ccc21` was tested. Which growth (SK-MEL-2 melanoma; 10 µM) did it give?
**A.** 107%

**Q.** And the growth (EKVX NSCLC; 10 µM)?
**A.** 103%

**Q.** And the growth (SN12C renal; 10 µM)?
**A.** 101%

**Q.** What about the growth (UO-31 renal; 10 µM) of the same compound?
**A.** 85.5%

**Q.** And the growth (TK-10 renal; 10 µM)?
**A.** 99.3%

**Q.** What about the growth (ACHN renal; 10 µM) of the same compound?
**A.** 103%

**Q.** And the growth (CAKI-1 renal; 10 µM)?
**A.** 86.4%

**Q.** What about the growth (A498 renal; 10 µM) of the same compound?
**A.** 99.2%

**Q.** And the growth (CCRF-CEM leukemia; 10 µM)?
**A.** 45.3%

**Q.** And the growth (MOLT-4 leukemia; 10 µM)?
**A.** 96.9%

**Q.** With `CC(=O)OCC(OC(C)=O)C(OC(C)=O)C(OC(C)=O)C(OC(C)=O)C(/C=N/Nc1ccccc1)=N/Nc1ccccc1` (configuration not stated) as the compound, how does the growth (SK-MEL-2 melanoma; 10 µM) read?
**A.** 84.3%

**Q.** And the growth (EKVX NSCLC; 10 µM)?
**A.** 60%

**Q.** What about the growth (SN12C renal; 10 µM) of the same compound?
**A.** 78.7%

**Q.** And the growth (UO-31 renal; 10 µM)?
**A.** 48.6%

**Q.** What about the growth (TK-10 renal; 10 µM) of the same compound?
**A.** 91.2%

**Q.** What about the growth (ACHN renal; 10 µM) of the same compound?
**A.** 56.2%

**Q.** And the growth (CAKI-1 renal; 10 µM)?
**A.** 72.6%

**Q.** And the growth (A498 renal; 10 µM)?
**A.** 83.4%

**Q.** And the growth (CCRF-CEM leukemia; 10 µM)?
**A.** 17.5%

**Q.** What about the growth (MOLT-4 leukemia; 10 µM) of the same compound?
**A.** 30.6%

**Q.** How did the growth (SK-MEL-2 melanoma; 10 µM) turn out when `CCN1/C(=C/C=C/C=C/c2sc3ccccc3[n+]2CC)Sc2ccccc21` was run?
**A.** -59.1% (active)

**Q.** What about the growth (EKVX NSCLC; 10 µM) of the same compound?
**A.** -31.9% (active)

**Q.** What about the growth (SN12C renal; 10 µM) of the same compound?
**A.** -20.7% (active)

**Q.** What about the growth (UO-31 renal; 10 µM) of the same compound?
**A.** -35.3% (active)

**Q.** What about the growth (TK-10 renal; 10 µM) of the same compound?
**A.** -6.28% (active)

**Q.** And the growth (ACHN renal; 10 µM)?
**A.** -45.6% (active)

**Q.** What about the growth (CAKI-1 renal; 10 µM) of the same compound?
**A.** -0.841% (active)

**Q.** What about the growth (A498 renal; 10 µM) of the same compound?
**A.** 9.48% (active)

**Q.** And the growth (CCRF-CEM leukemia; 10 µM)?
**A.** 8.96% (active)

**Q.** What about the growth (MOLT-4 leukemia; 10 µM) of the same compound?
**A.** -31.7% (active)

**Q.** For `COc1cccc2c1C(=O)c1c(O)c3c(c(O)c1C2=O)C[C@@](O)(C(=O)CO)C[C@@H]3OC1CC(N)C(O)C(C)O1` (some centres not stated), which growth (SK-MEL-2 melanoma; 0.0025 µM) is on record?
**A.** 112%

**Q.** And the growth (SK-MEL-2 melanoma; 1 µM)?
**A.** 31.3%

**Q.** And the growth (SK-MEL-2 melanoma; 2.5 µM)?
**A.** 75.1%

**Q.** What about the growth (SK-MEL-2 melanoma; 10 µM) of the same compound?
**A.** -28.5% (active)

**Q.** And the growth (EKVX NSCLC; 0.0025 µM)?
**A.** 102%

**Q.** And the growth (EKVX NSCLC; 1 µM)?
**A.** 65.8%

**Q.** And the growth (EKVX NSCLC; 2.5 µM)?
**A.** 88.8%

**Q.** And the growth (EKVX NSCLC; 10 µM)?
**A.** 24.6%

**Q.** And the growth (SN12C renal; 0.0025 µM)?
**A.** 104%

**Q.** And the growth (SN12C renal; 1 µM)?
**A.** -4.11% (active)

**Q.** What about the growth (SN12C renal; 2.5 µM) of the same compound?
**A.** 2.46% (active)

**Q.** What about the growth (SN12C renal; 10 µM) of the same compound?
**A.** 12%

**Q.** And the growth (UO-31 renal; 0.0025 µM)?
**A.** 87.1%

**Q.** And the growth (UO-31 renal; 1 µM)?
**A.** 61.3%

**Q.** What about the growth (UO-31 renal; 2.5 µM) of the same compound?
**A.** 67.3%

**Q.** What about the growth (UO-31 renal; 10 µM) of the same compound?
**A.** 4.05% (active)

**Q.** What about the growth (TK-10 renal; 1 µM) of the same compound?
**A.** 63.3%

**Q.** What about the growth (TK-10 renal; 2.5 µM) of the same compound?
**A.** 57.7%

**Q.** And the growth (TK-10 renal; 10 µM)?
**A.** 25.4%

**Q.** And the growth (ACHN renal; 0.0025 µM)?
**A.** 102%

**Q.** And the growth (ACHN renal; 1 µM)?
**A.** 19.6%

**Q.** And the growth (ACHN renal; 2.5 µM)?
**A.** 35.6%

**Q.** What about the growth (ACHN renal; 10 µM) of the same compound?
**A.** -13.8% (active)

**Q.** And the growth (CAKI-1 renal; 1 µM)?
**A.** 45%

**Q.** And the growth (CAKI-1 renal; 2.5 µM)?
**A.** 17.6%

**Q.** What about the growth (CAKI-1 renal; 10 µM) of the same compound?
**A.** -28.9% (active)

**Q.** And the growth (A498 renal; 0.0025 µM)?
**A.** 93.5%

**Q.** What about the growth (A498 renal; 1 µM) of the same compound?
**A.** 76.5%

**Q.** What about the growth (A498 renal; 2.5 µM) of the same compound?
**A.** 52.6%

**Q.** What about the growth (CCRF-CEM leukemia; 0.0025 µM) of the same compound?
**A.** 104%

**Q.** And the growth (CCRF-CEM leukemia; 1 µM)?
**A.** 26.8%

**Q.** And the growth (CCRF-CEM leukemia; 2.5 µM)?
**A.** 53.3%

**Q.** What about the growth (CCRF-CEM leukemia; 10 µM) of the same compound?
**A.** -11.8% (active)

**Q.** And the growth (MOLT-4 leukemia; 0.0025 µM)?
**A.** 94.5%

**Q.** And the growth (MOLT-4 leukemia; 1 µM)?
**A.** 5.51% (active)

**Q.** And the growth (MOLT-4 leukemia; 2.5 µM)?
**A.** -21.6% (active)

**Q.** And the growth (MOLT-4 leukemia; 10 µM)?
**A.** -12% (active)

**Q.** What does the source list for `CN1CCN(CCCN2c3ccccc3Sc3ccc(C(F)(F)F)cc32)CC1`?
**A.** growth (SK-MEL-2 melanoma; 10 µM): 88.1%; growth (EKVX NSCLC; 10 µM): 66.9%; growth (SN12C renal; 10 µM): 57%; growth (UO-31 renal; 10 µM): 35.1%; growth (TK-10 renal; 10 µM): 66%; growth (ACHN renal; 10 µM): 46.6%; growth (CAKI-1 renal; 10 µM): 34%; growth (A498 renal; 10 µM): 70.2%; growth (CCRF-CEM leukemia; 10 µM): 50.2%; growth (MOLT-4 leukemia; 10 µM): 37.6%

**Q.** How did the growth (SK-MEL-2 melanoma; 10 µM) turn out when `CC1=CC(C)=Nc2ccc(Cl)cc2N1` was run?
**A.** 109%

**Q.** What about the growth (EKVX NSCLC; 10 µM) of the same compound?
**A.** 108%

**Q.** And the growth (SN12C renal; 10 µM)?
**A.** 104%

**Q.** And the growth (UO-31 renal; 10 µM)?
**A.** 85.9%

**Q.** And the growth (TK-10 renal; 10 µM)?
**A.** 117%

**Q.** And the growth (ACHN renal; 10 µM)?
**A.** 105%

**Q.** And the growth (CAKI-1 renal; 10 µM)?
**A.** 89.8%

**Q.** What about the growth (A498 renal; 10 µM) of the same compound?
**A.** 106%

**Q.** What about the growth (CCRF-CEM leukemia; 10 µM) of the same compound?
**A.** 93.9%

**Q.** And the growth (MOLT-4 leukemia; 10 µM)?
**A.** 97.5%

**Q.** Which results are given for `Cc1cc(O)c(C(C)C)cc1Cl`?
**A.** growth (SK-MEL-2 melanoma; 10 µM): 117%; growth (EKVX NSCLC; 10 µM): 103%; growth (SN12C renal; 10 µM): 104%; growth (UO-31 renal; 10 µM): 89.8%; growth (TK-10 renal; 10 µM): 97.6%; growth (ACHN renal; 10 µM): 106%; growth (CAKI-1 renal; 10 µM): 99.7%; growth (A498 renal; 10 µM): 118%; growth (CCRF-CEM leukemia; 10 µM): 104%; growth (MOLT-4 leukemia; 10 µM): 99%

**Q.** `N=S(c1ccccc1[N+](=O)[O-])c1ccccc1[N+](=O)[O-]` was tested. Which growth (SK-MEL-2 melanoma; 10 µM) did it give?
**A.** 89.2%

**Q.** What about the growth (EKVX NSCLC; 10 µM) of the same compound?
**A.** 85.8%

**Q.** What about the growth (SN12C renal; 10 µM) of the same compound?
**A.** 84.9%

**Q.** And the growth (UO-31 renal; 10 µM)?
**A.** 5.99% (active)

**Q.** What about the growth (TK-10 renal; 10 µM) of the same compound?
**A.** 22.4%

**Q.** What about the growth (ACHN renal; 10 µM) of the same compound?
**A.** 2.38% (active)

**Q.** And the growth (CAKI-1 renal; 10 µM)?
**A.** 85.5%

**Q.** What about the growth (A498 renal; 10 µM) of the same compound?
**A.** 107%

**Q.** What about the growth (CCRF-CEM leukemia; 10 µM) of the same compound?
**A.** 7.69% (active)

**Q.** What about the growth (MOLT-4 leukemia; 10 µM) of the same compound?
**A.** 98.9%

**Q.** With `NC1=C(Cl)C(=O)c2ccccc2C1=O` as the compound, how does the growth (SK-MEL-2 melanoma; 10 µM) read?
**A.** 51.9%

**Q.** What about the growth (EKVX NSCLC; 10 µM) of the same compound?
**A.** 107%

**Q.** What about the growth (SN12C renal; 10 µM) of the same compound?
**A.** 62.5%

**Q.** And the growth (UO-31 renal; 10 µM)?
**A.** 84.3%

**Q.** What about the growth (TK-10 renal; 10 µM) of the same compound?
**A.** 120%

**Q.** What about the growth (ACHN renal; 10 µM) of the same compound?
**A.** 76.8%

**Q.** And the growth (CAKI-1 renal; 10 µM)?
**A.** 89.5%

**Q.** What about the growth (A498 renal; 10 µM) of the same compound?
**A.** 104%

**Q.** What about the growth (CCRF-CEM leukemia; 10 µM) of the same compound?
**A.** 46%

**Q.** What about the growth (MOLT-4 leukemia; 10 µM) of the same compound?
**A.** 56.1%
